Assay outcomes (PubChem BioAssay)
A selection: hits, their analogues and other compounds. The true share with any hit is near 3.8%.
Mot1-301 SUMO: inhibitors of SUMOylation pathway: yeast Mot1-301 growth rescue | S. cerevisiae Mot1-301 growth rescue, ATP luminescence, 38.5C; percent above DMSO median, 100 means doubled | growth rescue, % at 18.8 µM | hit rate 1% among 320,000 | AID 2716;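 active = every valid replicate shows activation above 250% relative to neutral control wells; inactive = the rest, any valid replicate at or below 250%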;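 also: OY570 slx delta 5 strain wells were the positive control but not used for scaling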
FAS TE block: inhibitors of human fatty acid synthase thioesterase domain | P49327 | hit rate 0.67% among 360,000 | recombinant FAS-TE, OMFH fluorogenic substrate, fluorescence endpoint | inhibition, % at 15 µM;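 active = compounds whose normalised, plate-corrected inhibition of enzyme fluorescence in the single-dose primary screen is 50% or more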;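 also: 0% = DMSO with enzyme and 100% = substrate without enzyme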
MPTP block: permeability transition pore inhibition; isolated mouse mitochondria, Ca2+ swelling absorbance, 30 min; inhibition, % at 10 µM; hit rate 1.4% among 360,000;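 active = inhibition of 50% or more, scaled per plate between neutral and stimulator controls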;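 also: 0% = DMSO wells given calcium and 100% = 1 mM EGTA wells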
aDG glyco act: increases alpha dystroglycan glycosylation. Pro5-aDG cells, alpha-DG glycosylation AlphaScreen (IIH6); 0% Pro5, 100% B10-LARGE cell signal. activation, % at 10 µM. hit rate 0.22% among 360,000;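 active = activation of at least 8% versus controls, or a plate z-score of at least 8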;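 also: Pro5 are CHO cells carrying HIG-tagged alpha-DG that lacks glycosylation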
Cardio protect: myocardial damage modulation in H9c2 cells; protection from H2O2 cell death, % at 20 µM; H9c2 cardiomyocytes, H2O2 injury protection, ATPLite, 2 h; AID 588492; hit rate 0.63% among 360,000;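 active = compounds giving at least 50% protection of heart cells from peroxide-induced death in the single-dose screen, raw or plate-pattern-corrected value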;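 also: 0% = DMSO wells with peroxide and 100% = DMSO wells without peroxide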
Yeast superoxide: yeast age-related superoxide inhibition as caloric restriction mimetic; S. cerevisiae aged cells, superoxide DHE fluorescence; stronger effect = lower value; superoxide response (% of plate mean), % at 10 µM; hit rate 0.18% among 330,000; AID 2690;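 active = superoxide response under a set limit, about three screen SD below normal, cut at about 65% in these data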;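 also: yeast aged for seven days with compound at 30 °C before DHE staining; 100% = average MFI of all compound-treated wells on the plate with controls excluded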
FAS-TE conf: FAS thioesterase (human) inhibition, confirmation; recombinant FAS-TE, OMFH fluorogenic substrate, fluorescence; hit rate 45% among 2,300; inhibition, % at 15 µM; shares compounds with FAS TE block;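 active = compounds inhibiting the enzyme by at least 50% at 15 µM in any one of the replicates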;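 also: 0% = enzyme with DMSO only and 100% = wells lacking enzyme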
* hit, by the source's call; . = not tested or not shown.

SMILES | Mot1-301 SUMO | FAS TE block | MPTP block | aDG glyco act | Cardio protect | Yeast superoxide | FAS-TE conf
O=C(COc1cc([N+](=O)[O-])cc2cccnc12)NCCC1=CCCCC1 | 225 | 83* | -2 | 0 | 0 | 115 | 87*
CC(C)N(C(=O)Cn1cnc2cc([N+](=O)[O-])ccc2c1=O)C(C)C | -4 | . | . | . | . | 107 | .
CC1CCN(C(=O)CCCOc2ccc(Cl)cc2)CC1 | 108 | 7 | -1 | 0 | 0 | 115 | .
COc1ccc(C(=O)NCCCN2CCOCC2)cc1 | -10 | -4 | 0 | 0 | 1 | 92 | .
COc1ccc(-c2cc3nc4c(c(N5CCC6(CC5)OCCO6)n3n2)CCC4)cc1 | 8 | 51* | 1 | 0 | 12 | 118 | 43
CCN1C(=O)[C@H]2[C@@H](c3ccc(-c4ccc(F)cc4)c(OC)c3)N[C@@](Cc3ccccc3)(C(=O)OC)[C@H]2C1=O | -7 | 90* | 2 | 0 | 12 | 102 | 37
COc1ccc(-n2ccnc2SCC(=O)c2c(N)n(C3CC3)c(=O)[nH]c2=O)cc1 | . | -7 | -1 | 0 | -2 | . | .
COc1ccc(/C(C)=N/NC(=O)CNC(=O)c2cccnc2)cc1 | 27 | -6 | 0 | 0 | 3 | 101 | .
COc1ccccc1CNC(=O)C1CCC(CNS(=O)(=O)c2ccc(F)cc2)CC1 (stereo not given) | 412 | 4 | 0 | 0 | 4 | 101 | .
COc1ccc([C@@H]2CC(=O)[C@@H]3CN(S(=O)(=O)c4ccc(C)cc4)[C@H](c4ccccc4)C[C@@H]3N2S(=O)(=O)c2ccccc2)cc1 | . | 77* | 0 | 0 | 4 | . | 10
O=C(CN1C(=O)C2CCCCC2C1=O)Nc1nc(-c2ccc(F)cc2)cs1 (stereo not given) | . | 6 | 0 | 0 | 38 | 83 | .
O=C(C1=NN(c2ccccc2)C2C(=O)N(c3ccccc3Cl)C(=O)C12)c1ccccc1 (stereo not given) | -3 | 52* | 0 | 0 | 4 | 87 | -17
O=C(/C=C/c1cccc([N+](=O)[O-])c1)NCCSc1ccccc1 | . | 69* | 0 | 0 | 5 | 107 | 80*
COc1ccc(-c2ccc3c(c2)S(=O)(=O)c2cccc(C(=O)N4CCN(c5c(Cl)cncc5Cl)CC4)c2C3=O)cc1OC | -8 | 68* | 0 | -1 | 66* | 105 | -2
O=C(CSc1ccc(Cl)cc1)N1CCN(c2ncc(C(F)(F)F)cc2Cl)CC1 | 17 | 53* | 18 | 0 | -16 | 87 | 25
COC(=O)c1ccc(N2CCOCC2)c(NC(=O)Nc2cccc(OC)c2)c1 | 241 | 2 | 1 | 0 | -6 | 99 | .
O=C1CCc2cc(S(=O)(=O)Nc3ccccc3)cc3c2N1CCC3 | 26 | -29 | 0 | 0 | -3 | 107 | .
COc1ccccc1C(=O)Nc1nc(-c2ccc(S(=O)(=O)N3CCOCC3)cc2)cs1 | -12 | 52* | 5 | 0 | 31 | 99 | 23*
O=S(=O)(c1ccc(F)cc1)N1CCCC(c2nc(-c3ccc(F)cc3)no2)C1 (stereo not given) | -10 | 58* | -1 | 1 | -11 | 97 | 23
Cc1cc(C)c(C(=O)COC(=O)c2cc([N+](=O)[O-])ccc2N2CCOCC2)cc1C | 21 | 57* | -1 | 0 | -1 | 108 | 33
O=C(Nc1cccc2cccnc12)c1ccc2sc([C@@H]3O[C@H](CO)[C@H](O)[C@H](O)[C@H]3O)nc2c1 | . | -6 | -2 | 0 | 26 | . | .
Cc1ccc(S(=O)(=O)N2CCN(C(=O)COC(=O)/C=C/c3cccc([N+](=O)[O-])c3)CC2)c(C)c1 | . | 18 | 0 | 0 | -8 | . | .
CCCCC(=O)Nc1ccccc1C(=O)OCC(=O)c1ccc2c(c1)OCCO2 | 110 | 56* | -1 | 0 | -15 | 88 | 30
Cc1ccc(N2C(=O)C(F)(F)C2c2ccccc2)cc1 (stereo not given) | -14 | 19 | -1 | 0 | -4 | 91 | .
Cc1ccc(NC(=O)N(CCCN2CCOCC2)Cc2cc3cc4c(cc3[nH]c2=O)OCO4)cc1 | -16 | -5 | 0 | 0 | -2 | 100 | .
SMILES | Mot1-301 SUMO | FAS TE block | MPTP block | aDG glyco act | Cardio protect | Yeast superoxide | FAS-TE conf
Cc1ccc(-c2c(C(=O)N(C)Cc3ccccc3)oc(=O)c3ccccc23)cc1 | 235 | 54* | 7 | 0 | -4 | 96 | 51*
CC(=O)Nc1ccc2c(c1)Cc1cc(N3C(=O)C=CC3=O)ccc1-2 | . | 2 | 4 | 0 | -20 | . | .
CCOc1ccc(NS(=O)(=O)c2ccc(-c3ccc(=O)[nH]n3)o2)cc1 | 16 | -3 | 0 | 0 | -3 | 105 | .
O=C(COC(=O)c1ccc(Cl)c([N+](=O)[O-])c1)NC1CCCC1 | 26 | 74* | 0 | 0 | 8 | 93 | 65*
O=C(c1[nH]c(C(F)(F)F)nc1-c1ccccc1)N1CCOCC1 | . | -5 | 1 | 0 | 10 | . | .
CCOC1=C2CN(S(=O)(=O)c3ccc(C)cc3)[C@H](c3cccc4ccccc34)C[C@H]2[C@H]2C(=O)N(c3ccccc3)C(=O)[C@H]2C1 | . | 77* | 0 | 0 | 1 | . | 24
CCOc1ccc(S(=O)(=O)N2CCC(C(=O)Nc3ccc(C)c(S(=O)(=O)N4CCOCC4)c3)CC2)cc1 | . | 52* | -2 | 0 | -5 | . | 29
Oc1ccc2ccccc2c1/C=N/Nc1ccccc1 | 45 | 1 | 2 | 0 | 1 | 98 | .
CCCCN1C(=O)C(CC(=O)NC2CCCCC2)CC(C(=O)N(C)C)=C1C (stereo not given) | . | -12 | 1 | 0 | 6 | . | .
C[C@@H]1CN([C@H](C)CO)C(=O)CCCn2cc(nn2)CO[C@H]1CN(C)S(=O)(=O)c1ccc(F)cc1 | . | -8 | -2 | 0 | -1 | . | .
CCN1C(=O)[C@H]2[C@@H](c3ccc(-c4cccc(Cl)c4)cc3)N[C@@](CC(C)C)(C(=O)OC)[C@H]2C1=O | 2 | 52* | 1 | 1 | -5 | 104 | 16
CCOC1=C2CN(S(=O)(=O)c3ccc(C)cc3)[C@H](c3ccccc3)C[C@H]2[C@H]2C(=O)N(c3ccccc3)C(=O)[C@H]2C1 | . | 59* | 1 | 0 | -1 | . | 29
OC1CCN(c2cc(-c3ccccc3)nc3cc(-c4ccc(F)cc4)nn23)CC1 | -28 | 6 | 2 | 0 | -2 | 99 | .
COc1ccc(-c2c(C#N)sc(C(N)=O)c2-c2ccc(OC)cc2)cc1 | 76 | 60* | 9 | 0 | 11 | 94 | 47
